Data as given in PubChem BioAssay AID1159580 (chemical genetic matrix, 2015).
Hit rate of the full screen: of about 5,500 compounds, about 2,000 (36%) were called active. About 18% were inconclusive and are not listed. Rule as the data show it: active = normalized growth mostly below about 0.91 (no sharp cut-off); inconclusive = no clear call, values can overlap the other calls; inactive = mostly above about 0.92. The list shows a part of the results.

Test: chemical genetic growth profiling, strain panel (AID 1159580);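 also: tested at 20 µM; growth read once vehicle control cultures reached saturation at 30 °C; 1 = growth at the plate median or of vehicle wells; lower values mean less growth of the strain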
Settings: growth OD

Measured: normalized growth

CCOc1ccc2c(c1)C(C)=CC(C)(C)N2
inactive: S. cerevisiae deletion strains, locus YJR043C, strain POL32, stronger effect = lower value 0.979 | S. cerevisiae deletion strains, locus YJR075W, strain HOC1, stronger effect = lower value 0.975 | S. cerevisiae deletion strains, locus YKL009W, strain mrt4, stronger effect = lower value 0.988 | S. cerevisiae deletion strains, locus YKL068W, stronger effect = lower value 0.989 | S. cerevisiae deletion strains, locus YKL085W, strain MDH1 (second series), stronger effect = lower value 0.987 | S. cerevisiae deletion strains, locus YKL085W, strain MDH1, stronger effect = lower value 0.987 | S. cerevisiae deletion strains, locus YKL160W, strain elf1, stronger effect = lower value 0.996 | S. cerevisiae deletion strains, locus YKL190W, strain CNB1, stronger effect = lower value 0.997 | S. cerevisiae deletion strains, locus YKR001C, strain vps1, stronger effect = lower value 0.976 | S. cerevisiae deletion strains, locus YKR026C, strain gcn3, stronger effect = lower value 0.979 | S. cerevisiae deletion strains, locus YKR091W, strain srl3, stronger effect = lower value 0.98 | S. cerevisiae deletion strains, locus YLL001W, strain dnm1, stronger effect = lower value 1 | S. cerevisiae deletion strains, locus YLL026W, stronger effect = lower value 0.986 | S. cerevisiae deletion strains, locus YLL041C, strain sdh2, stronger effect = lower value 0.989 | S. cerevisiae deletion strains, locus YLR027C, strain aat2, stronger effect = lower value 1.01 | S. cerevisiae deletion strains, locus YLR039C, strain RIC1, stronger effect = lower value 0.997 | S. cerevisiae deletion strains, locus YLR058C, strain SHM2, stronger effect = lower value 0.984 | S. cerevisiae deletion strains, locus YLR102C, strain apc9, stronger effect = lower value 0.992 | S. cerevisiae deletion strains, locus YLR221C, strain rsa3, stronger effect = lower value 1 | S. cerevisiae deletion strains, locus YLR258W, strain gsy2, stronger effect = lower value 0.997 | S. cerevisiae deletion strains, locus YLR262C, strain YPT6 (second series), stronger effect = lower value 0.981 | S. cerevisiae deletion strains, locus YLR262C, strain YPT6, stronger effect = lower value 0.969 | S. cerevisiae deletion strains, locus YLR268W, strain sec22, stronger effect = lower value 0.924 | S. cerevisiae deletion strains, locus YLR320W, strain mms22, stronger effect = lower value 0.982 | S. cerevisiae deletion strains, locus YLR330W, strain CHS5, stronger effect = lower value 1 | S. cerevisiae deletion strains, locus YLR342W, strain FKS1 (second series), stronger effect = lower value 0.999 | S. cerevisiae deletion strains, locus YLR342W, strain FKS1, stronger effect = lower value 0.987 | S. cerevisiae deletion strains, locus YLR357W, strain rsc2, stronger effect = lower value 0.963 | S. cerevisiae deletion strains, locus YLR370C, strain arc18, stronger effect = lower value 0.998 | S. cerevisiae deletion strains, locus YLR371W, strain rom2, stronger effect = lower value 0.976 | S. cerevisiae deletion strains, locus YLR384C, strain iki3, stronger effect = lower value 0.989 | S. cerevisiae deletion strains, locus YLR418C, strain cdc73, stronger effect = lower value 0.983 | S. cerevisiae deletion strains, locus YML016C, strain PPZ1, stronger effect = lower value 0.984 | S. cerevisiae deletion strains, locus YML032C, strain rad52, stronger effect = lower value 0.977 | S. cerevisiae deletion strains, locus YML120C, strain ndi1, stronger effect = lower value 1 | S. cerevisiae deletion strains, locus YML124C, strain tub3, stronger effect = lower value 0.989 | S. cerevisiae deletion strains, locus YMR058W, strain fet3, stronger effect = lower value 0.988 | S. cerevisiae deletion strains, locus YMR078C, strain ctf18, stronger effect = lower value 0.972 | S. cerevisiae deletion strains, locus YMR125W, strain sto1, stronger effect = lower value 0.981 | S. cerevisiae deletion strains, locus YMR129W, stronger effect = lower value 0.991 | S. cerevisiae deletion strains, locus YMR205C, strain PFK2, stronger effect = lower value 0.987 | S. cerevisiae deletion strains, locus YMR223W, strain ubp8, stronger effect = lower value 0.998 | S. cerevisiae deletion strains, locus YMR231W, strain pep5, stronger effect = lower value 0.963 | S. cerevisiae deletion strains, locus YMR263W, strain SAP30, stronger effect = lower value 0.981 | S. cerevisiae deletion strains, locus YMR307W, strain GAS1, stronger effect = lower value 0.971 | S. cerevisiae deletion strains, locus YNL067W, strain RPL9B, stronger effect = lower value 0.977 | S. cerevisiae deletion strains, locus YNL071W, strain lat1, stronger effect = lower value 0.991 | S. cerevisiae deletion strains, locus YNL128W, strain TEP1, stronger effect = lower value 0.99 | S. cerevisiae deletion strains, locus YNL153C, strain GIM3, stronger effect = lower value 0.98 | S. cerevisiae deletion strains, locus YNL209W, strain ssb2, stronger effect = lower value 0.994 | S. cerevisiae deletion strains, locus YNL233W, strain BNI4, stronger effect = lower value 0.978 | S. cerevisiae deletion strains, locus YNL248C, strain rpa49, stronger effect = lower value 0.986 | S. cerevisiae deletion strains, locus YNL250W, strain rad50, stronger effect = lower value 0.986 | S. cerevisiae deletion strains, locus YNL271C, strain bni1, stronger effect = lower value 0.968 | S. cerevisiae deletion strains, locus YNL298W, strain CLA4, stronger effect = lower value 0.974 | S. cerevisiae deletion strains, locus YNL307C, strain MCK1, stronger effect = lower value 0.985 | S. cerevisiae deletion strains, locus YNL322C, strain KRE1 (second series), stronger effect = lower value 0.984 | S. cerevisiae deletion strains, locus YNL322C, strain KRE1, stronger effect = lower value 0.993 | S. cerevisiae deletion strains, locus YNR049C, strain mso1, stronger effect = lower value 0.989 | S. cerevisiae deletion strains, locus YNR052C, strain pop2, stronger effect = lower value 1 | S. cerevisiae deletion strains, locus YOL006C, strain TOP1, stronger effect = lower value 0.841 | S. cerevisiae deletion strains, locus YOL012C, strain htz1 1.09 | S. cerevisiae deletion strains, locus YOL147C, strain pex11, stronger effect = lower value 0.98 | S. cerevisiae deletion strains, locus YOR001W, strain rrp6, stronger effect = lower value 1.01 | S. cerevisiae deletion strains, locus YOR061W, strain CKA2, stronger effect = lower value 0.981 | S. cerevisiae deletion strains, locus YOR069W, strain VPS5, stronger effect = lower value 0.984 | S. cerevisiae deletion strains, locus YOR070C, strain gyp1, stronger effect = lower value 0.995 | S. cerevisiae deletion strains, locus YOR080W, strain dia2, stronger effect = lower value 0.989 | S. cerevisiae deletion strains, locus YOR083W, strain WHI5, stronger effect = lower value 0.989 | S. cerevisiae deletion strains, locus YOR106W, strain vam3, stronger effect = lower value 1 | S. cerevisiae deletion strains, locus YOR136W, strain idh2, stronger effect = lower value 0.99 | S. cerevisiae deletion strains, locus YOR144C, strain elg1, stronger effect = lower value 0.992 | S. cerevisiae deletion strains, locus YOR184W, strain ser1, stronger effect = lower value 0.969 | S. cerevisiae deletion strains, locus YOR265W, strain rbl2, stronger effect = lower value 1.03 | S. cerevisiae deletion strains, locus YOR270C, strain vph1, stronger effect = lower value 1 | S. cerevisiae deletion strains, locus YOR290C, strain snf2, stronger effect = lower value 0.991 | S. cerevisiae deletion strains, locus YOR316C, strain cot1, stronger effect = lower value 0.983 | S. cerevisiae deletion strains, locus YPL051W, strain arl3, stronger effect = lower value 0.985 | S. cerevisiae deletion strains, locus YPL055C, strain LGE1, stronger effect = lower value 0.997 | S. cerevisiae deletion strains, locus YPL078C, strain atp4, stronger effect = lower value 1.02 | S. cerevisiae deletion strains, locus YPL106C, strain sse1, stronger effect = lower value 0.964 | S. cerevisiae deletion strains, locus YPL240C, strain hsp82, stronger effect = lower value 0.991 | S. cerevisiae deletion strains, locus YPL241C, strain CIN2, stronger effect = lower value 0.997 | S. cerevisiae deletion strains, locus YPR119W, strain clb2, stronger effect = lower value 0.984 | S. cerevisiae deletion strains, locus YPR141C, strain kar3, stronger effect = lower value 0.973 | S. cerevisiae deletion strains, locus YPR163C, strain tif3, stronger effect = lower value 0.978 | S. cerevisiae deletion strains, locus YPR167C, strain met16, stronger effect = lower value 0.987 | S. cerevisiae deletion strains, strain wtn01, stronger effect = lower value 0.967 | S. cerevisiae strains, strain wild type, stronger effect = lower value 0.996
